# Only some compounds are listed: those with a hit (about 4.2% of all), similar ones and a draw of the others.
# ssDAF-12 act = S. stercoralis DAF-12 nuclear receptor activators, primary screen, cell-based, luminescence, HEK293, GRIP1 co-expression, lit1-tk-luc | actives 1% (n = 370,000) | HEK293 ssDAF-12/GRIP1 lit1-tk-luc reporter; % of 3 µM dafachronic acid response | activation, % at 6.8 µM;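 active = activation above the mean over all tested compounds plus 3 SD, cut at about 0.9% in these data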;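 also: 0% = DMSO-only wells and 100% = 3 µM delta7-dafachronic acid wells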
# hcDAF12 agonist = H. contortus DAF-12 nuclear receptor activators, primary screen, cell-based, luminescence, HEK293, lit1-tk-luc reporter; actives 1.4% (n = 370,000); AID 652067, 2013; HEK293 hcDAF-12 lit1-tk-luc reporter; 0% DMSO, 100% Δ7-dafachronic acid; activation, % at 6.8 µM;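 active = activation above the mean of all tested compounds plus 3 SD, cut at about 5.5% in these data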;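 also: 100% = response to 3 µM Δ7-dafachronic acid high control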
# SMARCA2 act = SMARCA2 (BRM) function activators, primary screen, cell-based, luminescence, high throughput. MG213 cells, MMTV-luciferase reporter, dexamethasone, overnight. activation, % at 9.1 µM. actives 1% (n = 370,000). AID 652017, 2013; in the data active = activation above about 7.8%;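 also: 0% = vehicle wells and 100% = reference activator wells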
# hgDAF12 agonist = H. glycines DAF-12 receptor agonists, primary screen, cell-based, luminescence, HEK293, GAL4 fusion, UAS-luciferase; Nuclear hormone receptor DAF-12 (Heterodera glycines), GAL4 fusion; HEK293 GAL4-hgDAF12 UAS-luciferase reporter, agonist luminescence; normalized to butyrate control; activation, % at 6.8 µM; actives 1.8% (n = 370,000);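 active = activation above a cutoff set at the mean of all screened compounds plus 3 SD, cut at about 10% in these data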;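 also: 0% = DMSO wells and 100% = sodium butyrate wells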
# DAX1 StAR inh = DAX1 (NR0B1) inhibitors on StAR promoter, primary screen, cell-based, luminescence, SF-1 (NR5A1), full-length DAX-1; HEK293T StAR-luciferase reporter, SF-1/DAX-1 repression relief; inhibition, % at 6.8 µM; actives 1.1% (n = 370,000);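 active = inhibition above the mean over all tested compounds plus 3 SD, cut at about 3.6% in these data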;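 also: 0% = DAX-1 cells with DMSO and 100% = cells lacking DAX-1 with DMSO; higher inhibition means more luminescence from relief of DAX-1 repression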
# An asterisk follows results filed as active; / = no result given.
SMILES,ssDAF-12 act,hcDAF12 agonist,SMARCA2 act,hgDAF12 agonist,DAX1 StAR inh
O=Cc1ccc(OCc2ccc3c(c2)OCO3)cc1,0,3,3,11*,1
COC(=O)c1cnn(-c2cc(Oc3ccccc3)ncn2)c1N,-1,-1,6,5,0
COc1ccc(C2CC(c3cccs3)=NN2C(=O)CN2CCCCC2)cc1 (stereo not drawn),3.1*,0,6,2,0
CN(C)CCCn1c(=S)[nH]c2ccccc2c1=O,-1,0,-3,1,0
O=C(NC1CCCC(C(F)(F)F)C1)c1ccc([N+](=O)[O-])o1 (stereo not drawn),-1,-1,7.9*,-4,-5
O=C(/C=C/Nc1ccccc1O)c1ccco1,0,0,4,4,0
Cc1ccc2c(C)c(C(=O)N(C)C(C)c3ccon3)oc2c1C (stereo not drawn),0,1,5,6,4.2*
O=C(Cc1cccs1)NC1CCCC1,0,-1,2,2,0
C=CCN1C[C@@H](COCc2ccccc2)Oc2cccc(F)c2S1(=O)=O,-2,-2,-2,4,-1
COC(=O)C(C)Oc1ccc(-c2nccc(-c3cccs3)n2)cc1 (stereo not drawn),-1,0,6,6,1
C[C@H]1[C@H](NCc2cccnc2)CC[C@@]23CCCN2C(=O)CCC[C@@H]13,-2,0,/,0,/
COC(=O)C1CN(Cc2ccc(OC)cc2)CCS(=O)(=O)N1Cc1ccccc1 (stereo not drawn),-1,0,-2,-1,0
CCOC(=O)[C@]12CCCCC/C=C\1N(CCc1ccc(Cl)cc1)C(=O)[C@H]2CC(=O)NCc1ccc(C)o1,-1,-3,1,-1,0
CSc1ncc(C(=O)Nc2ccccc2C)c(C)n1,-1,-3,1,1,-1
Cc1ccc2[nH]c(=O)c(CN(Cc3nnnn3C3CCCC3)C3CCCCC3)cc2c1,-1,1,-1,0,0
O=C(NCc1cccnc1)c1cc(-c2ccccc2)on1,-1,1,3,12*,1
Cn1c(=O)c(-c2cc(=O)[nH][nH]2)c(O)c2ccccc21,0,6.2*,0,3,1
CN(C)/C=C(\C#N)C(=O)Nc1ccc(F)c(Cl)c1,1.3*,1,2,3,1
COc1ccc(C(=O)CC(Sc2ccccc2N)c2ccc(OC)cc2)cc1 (stereo not drawn),1,5,1,10,4.1*
COc1ccc2cc(-c3cccc4[nH]cc(C)c34)ccc2c1,1.5*,3,-2,-1,-1
COc1ccccc1N/N=C1\COC(C)(C)CC1=O,-1,0,3,1,0
COC1C(=O)CCC2(CO2)C1(O)C1(C)OC1CC=C(C)C (stereo not drawn),-2,0,3,2,-2
O=C(/C=C/c1ccccc1[N+](=O)[O-])NCc1ccc(Cl)cc1,-2,3,2,0,-1
Cc1ccc(C(=O)Nc2nc(C)c(C)s2)o1,-1,4,5,13*,3
Cc1ccc(-c2nnc(SCc3ccc([N+](=O)[O-])cc3)n2-c2ccccc2)cc1,-2,-2,-4,0,1
SMILES,ssDAF-12 act,hcDAF12 agonist,SMARCA2 act,hgDAF12 agonist,DAX1 StAR inh
CCN(C(=O)Cn1c([N+](=O)[O-])cnc1C)c1ccccc1,1.5*,1,-2,-2,1
FC(F)(F)c1ccc(Cn2ccc3ccc(-c4ccc5ccn(Cc6ccccc6)c5c4)cc32)cc1,1,1,3,1,0
Cc1ccc(Cc2c(-c3ccc(C)cc3)nc3ccc(Cl)cn23)cc1,0,2,0,7,3.8*
C=CCN=C1NN=C(c2cc(C)n(CCOC)c2C)CS1,-4,-7,-9,-16,-3
COc1ccc(OCc2cc(C(=O)NC3CCOCC3)no2)c2ccccc12,0,6.3*,2,3,-2
Cc1ccc(S(=O)(=O)N(C)C)cc1NC(=O)c1ccc2ccccc2n1,1.1*,2,1,5,0
COc1cccc(-c2cc(C(=O)N3C(C)CCCC3C)no2)c1 (stereo not drawn),0,5.9*,0,4,2
Cc1ccc(C2CCN(C(=O)Nc3ccccc3)C2)cc1 (stereo not drawn),0,-1,5,6,1
O=C(O)/C=C\c1cc2c(cc1[N+](=O)[O-])OCO2,-1,0,-2,-1,0
COc1ccccc1C(=O)NC(=Nc1nc2ccccc2o1)NC(=O)c1ccccc1OC,0,5.9*,3,1,1
COc1ccc(N=c2sc3ccccc3n2C)cc1,0,6.1*,7,11*,4.5*
COc1ccc(C(=O)Nc2ccc3ccccc3c2)cc1OC,0,2,5,12*,2
c1ccc(-c2cccc3[nH]cc(-c4ccccc4)c23)cc1,-1,-1,-2,-1,0
O=C1c2nc3ccccn3c2C(=O)N1Cc1ccccc1,1.4*,1,1,2,0
CCc1c(Cc2cccc(F)c2)ncn1CCc1ccccc1OC,-1,-1,5,-2,-1
Cc1cccc(C)c1-n1nnnc1C1(C)CCC(=O)N1c1ccc(N2CCOCC2)cc1 (stereo not drawn),-1,0,-4,1,0
CCN1Cc2nnn(Cc3ccccc3)c2-c2ccccc2S1(=O)=O,-1,-2,0,2,0
C#CCSc1nnc(-c2ccc(O)cc2)o1,-1,2,3,11*,1
CC(=O)c1ccc(Nc2cc(C)nc3c(C)cccc23)cc1,-1,3,5,11*,0
Cc1cccc(OCCNC(=O)c2cncc(Br)c2)c1,3.3*,0,-3,2,0
CC1CCCCN1Cc1c(O)ccc2c(=O)c(-c3ccc(Cl)cc3)coc12 (stereo not drawn),0,5.8*,2,1,0
Cc1cccc2nc(CSc3ccccc3N)cn12,1,4,6,8,2
O=C(N/N=C/c1cccs1)c1cc(-c2cccc3ccccc23)n[nH]1,-1,0,1,11*,0
Cc1ccc(S(=O)(=O)N2[C@@H](Cc3ccccc3)CO[C@H]2CC(=O)c2ccccc2)cc1,-1,1,1,-1,-1
Cc1cc(C)c2c(c1)c1nnc(SCCN3CCCCC3)nc1n2C,1.6*,6.1*,7,6,2
